HT1080NT lethal – kills 2HG-producing HT-1080-NT fibrosarcoma cells; HT-1080-NT fibrosarcoma viability, CellTiter-Glo ATP luminescence, 48 h; Potency, µM (series often up to 46.1 µM), inactives show at the highest dose activity, negative = less viability, most hits filed as cytotoxic; 1.6% of 360,000 active;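 note: NT is the 2HG producing partner of a matched IDH1 knockdown line; potency is the fitted concentration of half-maximal effect; 0% = DMSO-treated cells and -100% = media-only wells without cells; nearly all actives have a fitted effect of over 55% in size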
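750 cells/well, RPMI + 5% FBS; 2 h settle, compound pin-transfer, 48 h at 37 degrees C. CellTiter-Glo 10 min RT, luminescence. Normalized to DMSO and media-only wells.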
HT1080 IDH1KD tx – kills HT-1080 cells with IDH1 knockdown; HT-1080 IDH1 knockdown viability, ATP luminescence, 48 h; Potency, µM (doses to about 46.1 µM), for inactives: top-dose activity, negative = toxicity, hits mostly cytotoxic; 2% of 360,000 active; AID 686971;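 note: potency is the fitted concentration of half-maximal effect; 0% = DMSO wells and -100% = cell-free medium wells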
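CellTiter-Glo luminescence after 48 h compound exposure at 37 degrees C of IDH1-knockdown HT-1080 cells in 5% FBS RPMI. %Activity scaled between DMSO wells and cell-free media wells, with curves fitted and assigned curve classes.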
uPA surface inh – blocks generation of uPA at the cell surface | cell surface uPA generation assay, qHTS | Potency, µM (series often up to 38.3 µM), for inactives: at the highest dose activity change, negative = inhibition, most hits filed as inhibitors | 0.31% of 330,000 active | AID 540303; active = well fitted inhibition curve with a large enough effect; inconclusive = small, poorly fitted or top-dose-only effect; inactive = no such curve, though single readings can be large or run the other way; tested in mouse RAW 264.7 cells; note: potency is the fitted concentration of half-maximal effect; nearly all actives have a fitted effect of over 55% in size
TDP1 cell noCPT – qHTS for Inhibitors of human tyrosyl-DNA phosphodiesterase 1 (TDP1): qHTS in cells in absence of CPT; Potency, µM (titrated, usually from 46.2 µM), for the others: at the top dose activity change, negative = growth inhibition, actives largely listed as inhibitors; DT40 Tdp1-/- hTDP1 cells, no CPT, ATP luminescence, 48 h; 15% of 420,000 active; note: potency is the fitted concentration of half-maximal effect; nearly all actives have a fitted effect of over 55% in size
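Growth of hTDP1-complemented DT40 Tdp1-knockout cells is measured by ATP luminescence after at least 48 hr compound exposure at 37 °C, with DMSO substituting for the 20 nM CPT used in the parallel screen.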
IL-1B inflam inh – inflammasome signaling inhibition, IL-1 beta readout | THP-1 LPS/ATP IL-1B secretion, AlphaLISA, 16 h; active compounds read low | activity change, % at 57.5 µM | 4.7% of 360,000 active | AID 743279; in the data active = activity change below about -50%; inconclusive = mostly about -30% to -49%
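Secreted IL-1B measured by AlphaLISA bead assay after 16 h compound exposure of THP-1 cells; compounds (final up to 57.5 uM) added 1 h before LPS (250 ng/mL) and ATP (1.25 mM) stimulation; lower signal means less secretion.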
TDP1 cell CPT – growth inhibition of DT40 Tdp1-/-;hTDP1 cells with camptothecin (screen for TDP1 inhibitors); chicken DT40 Tdp1-/-;hTDP1 cells + 20 nM CPT, ATP luminescence, 48 h; Potency, µM (highest dose often 46.2 µM), without a hit: top-dose activity change, negative = growth inhibition, hits mostly inhibitors; 12% of 420,000 active; AID 686979; note: potency is the fitted concentration of half-maximal effect; nearly all actives have a fitted effect of over 55% in size
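Chicken DT40 Tdp1-/- cells complemented with human TDP1, 400 cells/well, exposed to compounds plus 20 nM camptothecin for at least 48 h at 37 C; viability read as ATP content by CellTiter-Glo luminescence.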
Starred values were filed as active, the others as inactive; i = inactive; ? = inconclusive; / = no result given. Shown are actives, neighbours in structure and some others; about 19% of the full set was active somewhere. Unless noted, calls come from the whole dose curve; as a rule, active = well fitted curve in the direction sought with a large enough effect; inconclusive = small, poorly fitted or top-dose-only effect, or another doubt; inactive = no such curve, though single readings can be large; an effect the other way counts as inactive or inconclusive. Unless noted, % is set by controls: 0 for no effect and ±100 for the full control effect.

SMILES	HT1080NT lethal	HT1080 IDH1KD tx	uPA surface inh	TDP1 cell noCPT	IL-1B inflam inh	TDP1 cell CPT
COc1cccc(C(=O)N2CCN(C(=O)COc3ccc4ccccc4c3)CC2)c1	-1.3%	-4.7%	-9.4%	?	-4.0	-62.5%
O=[N+]([O-])c1ccc2oc(-c3ccccc3)nc2c1	27.4%	29.9%	-7.2%	-16.3%	13.6	6.5%
COC(=O)[C@]12CCCCC=C1N(Cc1cccc3ccccc13)C(=O)[C@H](CC(=O)NCCC(C)C)C2	?	?	/	14.6µM*	-16.0	18.4µM*
CC(C)C[C@H](NC(=O)c1nc[nH]c1C(=O)N1CCN(c2ccccc2)CC1)C(=O)OC(C)(C)C	-17.8%	-7.2%	10.9%	?	-25.2	20.6µM*
O=C(COC(=O)COc1ccccc1)Nc1ncc([N+](=O)[O-])s1	4.4%	-3.2%	-1.3%	?	-0.4	23.1µM*
O=C(COC(=O)/C=C/c1cccs1)Nc1ccc2ccccc2c1	0.2%	4.7%	6.6%	-5.2%	3.4	-16.9%
CCc1nc2ccc(C(=O)Nc3cccc(NS(C)(=O)=O)c3)cn2c1N(C)C(=O)c1cccc(OC)c1	6.8%	15.7%	/	1.8%	-78.5*	-9.5%
CCCCOc1ccccc1C1NC(=O)CCC1[N+](=O)[O-] (stereo not drawn)	15.3%	10.5%	3.7%	-13.2%	24.7	0.7%
COc1cccc(-c2cn3ncsc3n2)c1	/	/	/	-10.7%	/	-13.1%
Cc1ccccc1CSc1nnc2[nH]c(=O)cc(-c3ccccc3)n12	/	/	/	-2.6%	/	8.2%
COc1ccc(Br)cc1CN1CCC(N2CCCC2)CC1	-3.0%	-14.8%	10.9%	?	-67.5*	?
COc1ccccc1C(=O)OCc1c(-c2ccccc2)ncc2ccccc12	-17.4%	-29.1%	-21.7%	?	-19.3	16.4µM*
Cc1csc(N2C(=O)C3C4CCC(O4)C3C2=O)n1 (stereo not drawn)	17.4%	0.0%	-0.2%	-8.4%	1.8	7.2%
COCCNc1nc2c(c(=O)[nH]c(=O)n2C)n1CCCc1ccccc1	7.3%	14.8%	-4.1%	2.0%	22.3	-19.9%
CCOC(=O)c1c(C)[nH]c(C)c1S(=O)(=O)N(C)CC(=O)Nc1ccccc1F	11.8%	11.6%	-12.4%	3.4%	-1.8	12.2%
O=C(Nc1scc(-c2ccc(Br)cc2)c1C(=O)O)c1ccccc1F	?	?	-5.2%	16.4µM*	/	?
O=C(c1ccccc1)C(c1ccccc1)[n+]1csc2ccccc21 (stereo not drawn)	/	/	/	11.2µM*	/	?
O=C(N/N=C/c1ccc([N+](=O)[O-])s1)c1ccccc1	-9.9%	-13.1%	-20.9%	4.11µM*	?	4.61µM*
CC1CCCCN1CCNC(=O)c1ccc2c(c1)N(Cc1ccccc1)C(=O)c1ccccc1S2(=O)=O (stereo not drawn)	?	?	-13.1%	?	-27.2	?
CN(c1ccc([N+](=O)[O-])cc1)c1cc2c(c3c1ccn3C)C1CCC2C1 (stereo not drawn)	10.1%	-29.2%	/	-6.8%	15.5	-19.9%
Cc1ccsc1C(=O)C1CCCN(Cc2cn(C)nc2-c2ccccc2)C1 (stereo not drawn)	-3.0%	-0.6%	-0.5%	?	-1.9	?
Cc1ccc(N/N=C2\CS(=O)(=O)N(C)c3ccsc32)cc1	-8.2%	-21.0%	-4.5%	?	-8.6	?
Cc1nn(C)c(C(=O)Sc2cccc(Cl)c2)c1[N+](=O)[O-]	-9.2%	-17.7%	-0.6%	2.91µM*	-10.8	4.61µM*
CCC(Oc1ccccc1C)C(=O)N1CCCN(C)CC1 (stereo not drawn)	7.2%	18.0%	-2.3%	-0.2%	-17.9	24.0%
CCOc1ccc(-n2cc(-c3ccccc3)c3c(Nc4cccc(F)c4)ncnc32)cc1	/	/	/	-12.5%	/	1.5%
SMILES	HT1080NT lethal	HT1080 IDH1KD tx	uPA surface inh	TDP1 cell noCPT	IL-1B inflam inh	TDP1 cell CPT
Cc1cc2nn(-c3cccc4ccccc34)nc2cc1NC(=O)c1cccs1	12.1%	7.7%	8.6%	-72.4%	?	23.1µM*
COc1ccc(C(=O)OCc2c(-c3ccccc3)ncc3ccccc23)cc1	-15.4%	-16.5%	-4.8%	?	0.0	16.4µM*
COc1ccc(Nc2nc3c(S(=O)(=O)c4ccccc4)nnn3c3ccc(Cl)cc23)cc1	/	/	/	9.2µM*	/	6.51µM*
COc1ccc(N2CCOCC2)c(NC(=O)c2cc3ccccc3o2)c1	-2.0%	-6.5%	-2.6%	?	7.3	?
N#CC(C#N)=c1ccc2c(c1)NC1(CCCCC1)N=2	?	23.1µM*	-4.5%	10.3µM*	-104.0*	11.6µM*
O=C(CN1C(=O)CSc2ccc(S(=O)(=O)N3CCOCC3)cc21)NCCc1ccccc1	-2.0%	0.9%	/	-7.8%	-13.4	4.3%
O=C(NCCN1CCNC1=O)c1ccc2sc([C@H]3C[C@H](O)[C@@H](CO)O3)nc2c1	1.2%	17.4%	/	-10.5%	-86.2*	-17.4%
O=C(c1ccccc1Cc1ccccc1)N1CCN(S(=O)(=O)c2ccccc2Br)CC1	3.1%	1.8%	-0.7%	?	-61.4*	?
CS(=O)(=O)c1ccc(C(=O)OCC(=O)N2CCc3ccccc32)cc1[N+](=O)[O-]	/	/	/	3.98µM*	/	3.55µM*
Cc1ccc(NC(=O)c2c(C)oc3ccc(O)c(CN4CCCCCC4)c23)c(C)c1	/	/	/	6.51µM*	/	9.2µM*
CCN(CC)S(=O)(=O)c1ccc(NC(=O)c2c(C)oc3ncnc(N4CCCCC4)c23)cc1	/	/	/	14.6µM*	/	20.6µM*
CC(C)c1ccc(C2c3c(-c4ccccc4O)n[nH]c3C(=O)N2CCc2ccccc2)cc1 (stereo not drawn)	/	/	/	11.6µM*	/	?
COC(=O)CCN1CCC2CC1c1cc(Cl)ccc12 (stereo not drawn)	1.7%	7.1%	9.9%	-7.3%	-18.8	-10.1%
O=C(NCCc1cccnc1)c1cc(COc2ccc(F)cc2Cl)on1	?	14.6µM*	-1.7%	?	-21.4	?
COC(=O)COc1cccc(NC(=O)c2cccs2)c1	-11.2%	0.5%	-0.3%	-9.9%	-52.6*	-8.5%
